{"source": "the supplement of paper PMC10849652", "note": "About 7,900 targets were measured; listed, in parts, are those with a hit and a random draw of the rest. About 0.6% of all pairs of compound and target were hits.", "data": [{"compound": "CN1CCc2c(c3ccccc3n2Cc2ccc(C(=O)NO)cc2)C1 [Tubastatin A]", "experiment": "log2 fold change, soluble protein after heating vs DMSO (PISA); higher = thermal stabilisation; K562 cells, 10 uM, 30 min; active = over 0.2 and 3.5 SD of the protein, either way, in both replicates (recomputed)", "in_short": "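K562 cells at 2×10^6 cells/mL were treated for 30 min with 10 μM compound, and aliquots were heated for 3 min over 48°C-58°C before pooling. Extraction used PBS with 0.5% NP-40 at 4°C, and soluble protein was the supernatant after 21,000xg for 90 min, measured by TMTpro 16plex LC-MS/MS with channel sums equalised. Thermal stability values, relative to control samples and from duplicates, are log2 fold changes.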", "values": [{"target": "NOB1 (UniProt Q9ULX3)", "sequence (Q9ULX3 whole entry, looked up)": "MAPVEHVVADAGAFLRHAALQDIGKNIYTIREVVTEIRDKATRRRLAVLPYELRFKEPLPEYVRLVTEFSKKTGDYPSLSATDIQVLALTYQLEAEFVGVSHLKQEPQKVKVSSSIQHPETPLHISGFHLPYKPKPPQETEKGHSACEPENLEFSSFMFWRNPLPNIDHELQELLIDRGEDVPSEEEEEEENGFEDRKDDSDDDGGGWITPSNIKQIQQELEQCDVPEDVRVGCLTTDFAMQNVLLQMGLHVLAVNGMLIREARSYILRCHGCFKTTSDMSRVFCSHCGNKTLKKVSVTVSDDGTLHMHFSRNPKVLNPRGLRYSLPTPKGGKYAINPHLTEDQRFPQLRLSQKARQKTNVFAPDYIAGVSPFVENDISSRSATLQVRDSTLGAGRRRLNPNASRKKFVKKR", "log2 fold change": "0.045 (inactive)"}, {"target": "MRPS25 (UniProt P82663)", "log2 fold change": "0.084 (inactive)"}, {"target": "NACC1 (UniProt Q96RE7)", "log2 fold change": "0.034 (inactive)"}, {"target": "NEMP1 (UniProt O14524)", "log2 fold change": "-0.002 (inactive)"}, {"target": "MTHFD1 (UniProt P11586)", "log2 fold change": "-0.009 (inactive)"}, {"target": "OXSM (UniProt Q9NWU1)", "log2 fold change": "-0.01 (inactive)"}, {"target": "MT-ATP6 (UniProt P00846)", "sequence (P00846 whole entry, looked up)": "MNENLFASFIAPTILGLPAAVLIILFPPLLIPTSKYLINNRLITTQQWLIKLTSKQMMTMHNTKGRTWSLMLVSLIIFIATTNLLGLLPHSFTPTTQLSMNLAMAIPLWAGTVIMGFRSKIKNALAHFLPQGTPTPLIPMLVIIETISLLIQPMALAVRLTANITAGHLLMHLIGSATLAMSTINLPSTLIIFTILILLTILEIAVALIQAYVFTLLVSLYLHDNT", "log2 fold change": "0.122 (inactive)"}, {"target": "OTUD4 (UniProt Q01804)", "log2 fold change": "-0.018 (inactive)"}, {"target": "MRPL50 (UniProt Q8N5N7)", "log2 fold change": "0.133 (inactive)"}, {"target": "NFATC2 (UniProt Q13469)", "log2 fold change": "0.118 (inactive)"}, {"target": "NUP205 (UniProt Q92621)", "log2 fold change": "0.023 (inactive)"}, {"target": "MRPS24 (UniProt Q96EL2)", "log2 fold change": "0.024 (inactive)"}, {"target": "MINK1 (UniProt Q8N4C8)", "log2 fold change": "-0.015 (inactive)"}, {"target": "NUP85 (UniProt Q9BW27)", "log2 fold change": "-0.001 (inactive)"}, {"target": "NOP56 (UniProt O00567)", "sequence (O00567 whole entry, looked up)": "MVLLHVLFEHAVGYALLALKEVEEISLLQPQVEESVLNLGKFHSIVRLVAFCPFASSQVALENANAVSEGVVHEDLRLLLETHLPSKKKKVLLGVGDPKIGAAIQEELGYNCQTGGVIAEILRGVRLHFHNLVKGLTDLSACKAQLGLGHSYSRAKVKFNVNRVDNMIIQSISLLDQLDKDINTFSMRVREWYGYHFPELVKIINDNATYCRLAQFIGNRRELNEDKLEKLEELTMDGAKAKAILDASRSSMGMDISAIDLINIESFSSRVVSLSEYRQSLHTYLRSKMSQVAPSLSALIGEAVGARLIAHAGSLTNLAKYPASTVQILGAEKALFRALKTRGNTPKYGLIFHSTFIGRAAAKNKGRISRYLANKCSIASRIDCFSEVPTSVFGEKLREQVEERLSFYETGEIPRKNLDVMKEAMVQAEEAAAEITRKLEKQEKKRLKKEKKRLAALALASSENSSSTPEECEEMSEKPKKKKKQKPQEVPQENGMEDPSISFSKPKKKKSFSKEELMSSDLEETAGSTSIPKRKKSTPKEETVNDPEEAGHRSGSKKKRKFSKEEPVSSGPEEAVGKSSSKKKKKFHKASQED", "log2 fold change": "-0.01 (inactive)"}, {"target": "P4HA2 (UniProt O15460)", "log2 fold change": "0.098 (inactive)"}, {"target": "NCAPH (UniProt Q15003)", "log2 fold change": "0.04 (inactive)"}, {"target": "MRPS15 (UniProt P82914)", "log2 fold change": "0.039 (inactive)"}, {"target": "NA, A0A096LPI6", "log2 fold change": "-0.037 (inactive)"}, {"target": "NQO1 (UniProt P15559)", "log2 fold change": "0.027 (inactive)"}, {"target": "NIBAN1 (UniProt Q9BZQ8)", "log2 fold change": "0.004 (inactive)"}, {"target": "MPHOSPH10 (UniProt O00566)", "log2 fold change": "0.098 (inactive)"}, {"target": "NCAPD2 (UniProt Q15021)", "log2 fold change": "0.012 (inactive)"}, {"target": "NFATC2IP (UniProt Q8NCF5)", "log2 fold change": "0.012 (inactive)"}, {"target": "NARS2 (UniProt Q96I59)", "log2 fold change": "-0.127 (inactive)"}, {"target": "NMT2 (UniProt O60551)", "log2 fold change": "0.008 (inactive)"}, {"target": "MTHFS (UniProt P49914)", "log2 fold change": "0.043 (inactive)"}, {"target": "NUCKS1 (UniProt Q9H1E3)", "log2 fold change": "-0.006 (inactive)"}, {"target": "MYH11 isoform 2 (UniProt P35749)", "sequence (P35749 whole entry, looked up)": "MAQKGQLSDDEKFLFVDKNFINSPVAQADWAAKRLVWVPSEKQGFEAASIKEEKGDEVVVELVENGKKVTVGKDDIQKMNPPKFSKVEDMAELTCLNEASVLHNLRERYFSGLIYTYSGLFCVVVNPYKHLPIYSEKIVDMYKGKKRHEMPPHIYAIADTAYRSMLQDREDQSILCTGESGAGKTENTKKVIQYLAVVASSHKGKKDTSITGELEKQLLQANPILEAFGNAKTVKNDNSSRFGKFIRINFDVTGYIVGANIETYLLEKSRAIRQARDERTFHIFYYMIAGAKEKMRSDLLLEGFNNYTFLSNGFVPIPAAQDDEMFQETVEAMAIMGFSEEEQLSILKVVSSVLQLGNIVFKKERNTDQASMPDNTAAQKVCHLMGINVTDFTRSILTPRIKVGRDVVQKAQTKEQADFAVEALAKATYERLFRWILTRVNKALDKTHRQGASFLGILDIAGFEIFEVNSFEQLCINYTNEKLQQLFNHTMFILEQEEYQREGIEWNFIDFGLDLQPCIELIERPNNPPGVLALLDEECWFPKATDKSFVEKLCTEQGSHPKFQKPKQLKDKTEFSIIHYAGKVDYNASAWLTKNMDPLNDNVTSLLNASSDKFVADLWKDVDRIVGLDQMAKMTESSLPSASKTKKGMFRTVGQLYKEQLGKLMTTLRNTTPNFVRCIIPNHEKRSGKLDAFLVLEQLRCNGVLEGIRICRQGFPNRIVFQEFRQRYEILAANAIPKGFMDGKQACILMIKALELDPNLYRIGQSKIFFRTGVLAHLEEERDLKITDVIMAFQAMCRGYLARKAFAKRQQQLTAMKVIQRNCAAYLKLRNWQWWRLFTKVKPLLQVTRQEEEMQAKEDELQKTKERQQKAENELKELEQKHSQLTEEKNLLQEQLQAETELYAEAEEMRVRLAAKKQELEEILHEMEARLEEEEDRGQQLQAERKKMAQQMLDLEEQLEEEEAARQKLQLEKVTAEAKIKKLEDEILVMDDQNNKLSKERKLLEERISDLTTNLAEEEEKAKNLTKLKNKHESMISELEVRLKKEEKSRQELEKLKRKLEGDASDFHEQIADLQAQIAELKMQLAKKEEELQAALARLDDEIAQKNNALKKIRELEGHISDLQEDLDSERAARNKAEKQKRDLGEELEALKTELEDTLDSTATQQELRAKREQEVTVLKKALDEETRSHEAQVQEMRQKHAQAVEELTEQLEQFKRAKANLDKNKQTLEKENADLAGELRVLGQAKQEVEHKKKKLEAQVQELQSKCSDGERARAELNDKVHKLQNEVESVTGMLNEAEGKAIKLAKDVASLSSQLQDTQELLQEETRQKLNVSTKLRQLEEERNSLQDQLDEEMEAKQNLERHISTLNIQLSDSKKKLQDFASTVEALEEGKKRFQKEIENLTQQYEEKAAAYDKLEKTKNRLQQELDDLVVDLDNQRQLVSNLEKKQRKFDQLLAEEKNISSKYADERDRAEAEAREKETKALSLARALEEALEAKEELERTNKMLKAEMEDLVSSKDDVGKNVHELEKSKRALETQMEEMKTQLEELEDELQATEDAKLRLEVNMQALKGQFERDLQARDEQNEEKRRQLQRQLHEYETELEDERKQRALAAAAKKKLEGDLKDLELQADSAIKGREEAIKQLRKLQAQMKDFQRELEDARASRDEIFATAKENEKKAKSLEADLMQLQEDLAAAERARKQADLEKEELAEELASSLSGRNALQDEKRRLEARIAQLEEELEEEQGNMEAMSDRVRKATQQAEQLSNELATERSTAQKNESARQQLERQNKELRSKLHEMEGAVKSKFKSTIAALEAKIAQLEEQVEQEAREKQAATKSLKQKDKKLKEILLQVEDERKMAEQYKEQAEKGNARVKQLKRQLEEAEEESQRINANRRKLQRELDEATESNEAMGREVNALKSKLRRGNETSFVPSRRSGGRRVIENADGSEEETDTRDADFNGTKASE", "log2 fold change": "-0.025 (inactive)"}, {"target": "NUP160 (UniProt Q12769)", "log2 fold change": "0 (inactive)"}, {"target": "NDUFA12 (UniProt Q9UI09)", "sequence (Q9UI09 whole entry, looked up)": "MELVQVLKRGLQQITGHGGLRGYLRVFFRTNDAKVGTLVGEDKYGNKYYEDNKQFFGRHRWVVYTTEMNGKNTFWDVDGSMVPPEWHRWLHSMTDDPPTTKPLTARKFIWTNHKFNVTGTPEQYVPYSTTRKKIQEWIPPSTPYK", "log2 fold change": "0 (inactive)"}, {"target": "NUDT21 (UniProt O43809)", "log2 fold change": "0.01 (inactive)"}, {"target": "NCOA7 (UniProt Q8NI08)", "log2 fold change": "-0.02 (inactive)"}, {"target": "MON2 isoform 5 (UniProt Q7Z3U7)", "sequence (Q7Z3U7 whole entry, looked up)": "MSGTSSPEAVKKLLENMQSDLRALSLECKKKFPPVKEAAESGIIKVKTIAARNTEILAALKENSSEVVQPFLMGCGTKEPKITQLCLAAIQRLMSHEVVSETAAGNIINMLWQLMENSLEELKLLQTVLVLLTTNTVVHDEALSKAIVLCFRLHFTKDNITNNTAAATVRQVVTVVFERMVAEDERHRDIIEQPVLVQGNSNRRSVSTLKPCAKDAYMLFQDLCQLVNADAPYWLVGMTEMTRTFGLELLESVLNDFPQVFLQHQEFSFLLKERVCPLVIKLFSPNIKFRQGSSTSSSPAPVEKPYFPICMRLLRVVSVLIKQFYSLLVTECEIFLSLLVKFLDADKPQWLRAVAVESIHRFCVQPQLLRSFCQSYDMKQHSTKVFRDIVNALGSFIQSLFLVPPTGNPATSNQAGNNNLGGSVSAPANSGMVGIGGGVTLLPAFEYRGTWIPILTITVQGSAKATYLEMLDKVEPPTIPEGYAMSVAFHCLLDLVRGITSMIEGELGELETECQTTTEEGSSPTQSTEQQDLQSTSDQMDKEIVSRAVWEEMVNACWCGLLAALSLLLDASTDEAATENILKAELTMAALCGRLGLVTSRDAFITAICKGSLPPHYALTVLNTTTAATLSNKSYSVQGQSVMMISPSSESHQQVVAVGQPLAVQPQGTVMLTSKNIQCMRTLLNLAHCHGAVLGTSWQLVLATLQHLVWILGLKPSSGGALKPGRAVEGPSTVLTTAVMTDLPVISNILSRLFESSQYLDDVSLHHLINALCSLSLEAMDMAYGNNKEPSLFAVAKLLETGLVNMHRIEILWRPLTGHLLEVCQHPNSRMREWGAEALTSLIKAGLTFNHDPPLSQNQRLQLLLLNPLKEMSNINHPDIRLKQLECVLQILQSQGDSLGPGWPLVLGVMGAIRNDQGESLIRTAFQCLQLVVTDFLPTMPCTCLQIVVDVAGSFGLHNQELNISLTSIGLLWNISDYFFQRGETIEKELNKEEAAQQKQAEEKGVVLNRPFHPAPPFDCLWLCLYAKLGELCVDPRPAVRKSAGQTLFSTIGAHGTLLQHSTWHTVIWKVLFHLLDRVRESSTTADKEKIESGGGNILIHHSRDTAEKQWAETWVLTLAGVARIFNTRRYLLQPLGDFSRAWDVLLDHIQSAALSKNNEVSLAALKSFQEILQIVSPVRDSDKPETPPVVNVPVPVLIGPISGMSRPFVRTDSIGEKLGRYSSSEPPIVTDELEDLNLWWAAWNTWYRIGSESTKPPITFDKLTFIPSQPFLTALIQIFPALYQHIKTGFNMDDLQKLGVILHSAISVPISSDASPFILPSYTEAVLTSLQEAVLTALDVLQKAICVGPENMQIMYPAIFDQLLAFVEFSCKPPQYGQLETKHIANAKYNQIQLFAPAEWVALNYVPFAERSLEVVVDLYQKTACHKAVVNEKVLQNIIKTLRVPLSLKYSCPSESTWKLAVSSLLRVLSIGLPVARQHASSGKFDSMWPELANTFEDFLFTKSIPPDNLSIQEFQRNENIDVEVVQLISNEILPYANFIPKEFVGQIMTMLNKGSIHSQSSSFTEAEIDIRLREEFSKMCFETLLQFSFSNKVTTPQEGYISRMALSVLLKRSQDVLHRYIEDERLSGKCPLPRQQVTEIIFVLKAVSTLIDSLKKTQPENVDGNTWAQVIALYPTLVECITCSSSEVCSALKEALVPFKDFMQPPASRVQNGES", "log2 fold change": "-0.005 (inactive)"}, {"target": "NMRAL1 (UniProt Q9HBL8)", "log2 fold change": "0.14 (inactive)"}, {"target": "NMNAT1 (UniProt Q9HAN9)", "log2 fold change": "0.07 (inactive)"}, {"target": "MND1 (UniProt Q9BWT6)", "log2 fold change": "-0.006 (inactive)"}, {"target": "NUDT16 (UniProt Q96DE0)", "log2 fold change": "0.009 (inactive)"}, {"target": "NGLY1 (UniProt Q96IV0)", "log2 fold change": "-0.04 (inactive)"}]}]}
